Reference: PubChem BioAssay (EPA / NIEHS)
Inconclusive results are not listed. The source made the active and inactive calls. Rule for the calls, unless noted: active = hit-call score of the fitted dose curve at least 0.9, where 1 is the maximum; inconclusive = response in the unintended direction; inactive = score below 0.9.

Key:
[1] = target: human Peroxisome Proliferator-activated Receptor delta (PPARd), PPARD (gene 5467) (UniProt Q03181); assay: ATG_PPARd_TRANS: Attagene TRANS-FACTORIAL HepG2 Assay for human Peroxisome Proliferator-activated Receptor delta (PPARd) (AID 2283002)
How it was run: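 Fluorescence from capillary electrophoresis of labelled RT-PCR reporter fragments gives the signal; DMSO sets baseline. Cells: HepG2 transiently carrying GAL4-UAS reporter units plus chimeric nuclear receptor-Gal4 proteins, exposed to chemicals for 24 h.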

[2] = target: Peroxisome proliferator-activated receptor gamma (Homo sapiens) (UniProt P37231); assay: ATG_PPARg_TRANS: Attagene TRANS-FACTORIAL HepG2 Assay for human Peroxisome Proliferator-activated Receptor-gamma (PPARg) (AID 2283007)
How it was run: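 Read-out: reporter mRNA induction, detected by fluorescence after RT-PCR and capillary electrophoresis. Transiently transfected human HepG2 liver cells carrying a chimeric NR-Gal4 construct were dosed for 24 h; activity was fitted upward relative to DMSO.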

[3] = target: human RAR-related Orphan Receptor gamma (RORg), RORC (gene 6097) (UniProt P51449); assay: ATG_RORg_TRANS: Attagene TRANS-FACTORIAL HepG2 Assay for human RAR-related Orphan Receptor gamma (RORg) (AID 2283011)
How it was run: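 Readout: reporter transcript induction (RT-PCR, fluorescent primer extension, capillary electrophoresis) after 24 h compound exposure of transiently transfected HepG2 cells carrying a RORg-Gal4 chimera and GAL4-UAS reporters; DMSO served as baseline, with increasing signal fitted.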

[4] = target: Retinoic acid receptor RXR-alpha (Homo sapiens) (UniProt P19793); assay: ATG_RXRa_TRANS: Attagene TRANS-FACTORIAL HepG2 Assay for human Retinoid X Receptor alpha (RXRa) (AID 2283012)
How it was run: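 Transient transfection of human HepG2 with multiple GAL4-UAS reporter constructs; 24 h compound exposure; total RNA isolated, reverse-transcribed, PCR-amplified, 6-FAM labelled, HpaI-cut, resolved by capillary electrophoresis. Positive-direction fit versus DMSO.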

[5] = target: human Retinoid X Receptor beta (RXRb), RXRB (gene 6257) (UniProt P28702); assay: ATG_RXRb_TRANS: Attagene TRANS-FACTORIAL HepG2 Assay for human Retinoid X Receptor beta (RXRb) (AID 2283013)
How it was run: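 Transfect HepG2 with GAL4-UAS multi-reporter constructs (chimeric NR-Gal4, TRANS format); dose compound 24 h; isolate RNA, RT-PCR, FAM primer extension, HpaI digest; quantify by capillary electrophoresis; positive direction vs DMSO.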

[6] = target: human Thyroid Receptor alpha (THRa1), THRA (gene 7067) (UniProt P10827); assay: ATG_THRa1_TRANS: Attagene TRANS-FACTORIAL HepG2 Assay for human Thyroid Receptor alpha (THRa1) (AID 2283014)
How it was run: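 HepG2 cells transiently transfected with multiplexed GAL4-UAS reporter units for exogenous chimeric THRa1-Gal4; reporter mRNA measured 24 h after dosing by RT-PCR, 6-FAM labelling, HpaI digestion and capillary electrophoresis. Gain-of-signal fitted versus DMSO baseline.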

[7] = read-out: Intercellular Adhesion Molecule 1 (ICAM1), ICAM1 (gene 3383); assay: BSK_3C_ICAM1: BioMAP Diversity Plus: 3C Assay for Intercellular Adhesion Molecule 1 (ICAM1) Biomarker Activity (AID 2283003; active = hit-call score of the fitted dose curve at least 0.9, where 1 is the maximum; inactive = score below 0.9); details: primary human endothelial cells (HUVEC); actives raise or lower the signal
How it was run: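 ICAM-1 levels measured by ELISA after HUVEC cultures in the 3C system had been dosed for 24 h. Gain or loss of signal relative to DMSO was fitted in both directions.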

[8] = BSK_3C_Proliferation: Cell Proliferation Assessment in the BioMAP Diversity Plus: 3C Assay (AID 2283006; active = hit-call score of the fitted dose curve at least 0.9, where 1 is the maximum; inactive = score below 0.9;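 for AC50: potency may reflect either rise or fall in cell number versus DMSO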); details: primary human endothelial cells (HUVEC)
How it was run: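 Read-out is total protein by SRB absorbance at 560 nm, taken as a proxy for relative cell number. Primary human umbilical vein endothelium cultured below confluence was dosed for 48 h, TCA-fixed and SRB-stained; curves were fitted bidirectionally versus DMSO.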

[9] = target: Nuclear receptor subfamily 1 group I member 2 (Homo sapiens) (UniProt O75469); assay: ATG_PXR_TRANS: Attagene TRANS-FACTORIAL HepG2 Assay for human Pregnane X Receptor (PXR) (AID 2283008)
How it was run: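 Read-out is fluorescence of labelled reporter cDNA fragments separated by capillary electrophoresis after RT-PCR and HpaI digestion. Source: HepG2 cells carrying PXR-GAL4/UAS reporter constructs, treated 24 h; activity fitted upward relative to DMSO.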

[10] = target: human RAR-related Orphan Receptor beta (RORb), RORB (gene 6096) (UniProt Q92753); assay: ATG_RORb_TRANS: Attagene TRANS-FACTORIAL HepG2 Assay for human RAR-related Orphan Receptor beta (RORb) (AID 2283010)
How it was run: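 Readout is reporter-gene mRNA induction, detected as fluorescence after RT-PCR and capillary electrophoresis, fitted for gain of signal against DMSO controls. Transiently transfected HepG2 liver cells carrying GAL4-UAS reporter constructs were treated for 24 hours.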

[11] = read-out: E-selectin (Homo sapiens) (UniProt P16581); assay: BSK_3C_Eselectin: BioMAP Diversity Plus: 3C Assay for Eselectin Biomarker Activity (AID 2283015; active = hit-call score of the fitted dose curve at least 0.9, where 1 is the maximum; inactive = score below 0.9); details: primary human endothelial cells (HUVEC); actives raise or lower the signal
How it was run: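 Primary human umbilical vein endothelial cells (3C system) were dosed with chemical and cell-surface E-selectin measured by ELISA 24 h later. Bidirectional curve fitting used DMSO as negative control and baseline.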

[12] = read-out: Interleukin-1 alpha (IL1a), IL1A (gene 3552); assay: BSK_BE3C_IL1a: BioMAP Diversity Plus: BE3C Assay for Interleukin-1 alpha (IL1a) Biomarker Activity (AID 2283016; active = hit-call score of the fitted dose curve at least 0.9, where 1 is the maximum; inactive = score below 0.9); details: primary human bronchial epithelial cells; actives raise or lower the signal
How it was run: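 BE3C primary human bronchial epithelium; cpd 24 h; IL-1a by ELISA; bidirectional fit vs DMSO; parallel SRB (0.1% SRB, 10% TCA fix, 560 nm) for cytotoxicity.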

[13] = read-out: Monocyte Chemoattractant Protein-1 (MCP1), CCL2 (gene 6347); assay: BSK_3C_MCP1: BioMAP Diversity Plus: 3C Assay for Monocyte Chemoattractant Protein-1 (MCP1) Biomarker Activity (AID 2283017; active = hit-call score of the fitted dose curve at least 0.9, where 1 is the maximum; inactive = score below 0.9); details: primary human endothelial cells (HUVEC); actives raise or lower the signal
How it was run: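 Primary human umbilical vein endothelial cells (3C system) were exposed to test chemical for 24 h, after which MCP-1 was quantified by ELISA. Activity was fitted bidirectionally against DMSO as negative control and baseline.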

[14] = read-out: Monocyte Chemoattractant Protein-1 (MCP1), CCL2 (gene 6347); assay: BSK_4H_MCP1: BioMAP Diversity Plus: 4H Assay for Monocyte Chemoattractant Protein-1 (MCP1) Biomarker Activity (AID 2283018; active = hit-call score of the fitted dose curve at least 0.9, where 1 is the maximum; inactive = score below 0.9); details: primary human endothelial cells (HUVEC); actives raise or lower the signal
How it was run: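 ELISA read-out of MCP-1 from human vascular endothelial primary cells taken at 24 hours after compound exposure. Activity was fitted in both directions relative to DMSO, which served as negative control.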

[15] = read-out: Human Leukocyte Antigen - DR isotype (HLADR), HLA-DRA (gene 3122); assay: BSK_3C_HLADR: BioMAP Diversity Plus: 3C Assay for Human Leukocyte Antigen - DR isotype (HLADR) Biomarker Activity (AID 2283019; active = hit-call score of the fitted dose curve at least 0.9, where 1 is the maximum; inactive = score below 0.9); details: primary human endothelial cells (HUVEC); actives raise or lower the signal
How it was run: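 Primary human umbilical vein endothelial cells (3C system) were dosed with compound and cell-surface HLA-DR was quantified by ELISA at 24 h. Activity was fitted bidirectionally against DMSO as negative control and baseline.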

[16] = read-out: Interleukin-8 (IL8), CXCL8 (gene 3576); assay: BSK_3C_IL8: BioMAP Diversity Plus: 3C Assay for Interleukin-8 (IL8) Biomarker Activity (AID 2283020; active = hit-call score of the fitted dose curve at least 0.9, where 1 is the maximum; inactive = score below 0.9); details: primary human endothelial cells (HUVEC); actives raise or lower the signal
How it was run: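 ELISA read-out of IL-8 from human umbilical vein endothelium, measured 24 h after chemical dosing. Activity is expressed relative to DMSO negative control, with both increases and decreases fitted.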

[17] = target: human Retinoic Acid Receptor beta (RARb), RARB (gene 5915) (UniProt P10826); assay: ATG_RARb_TRANS: Attagene TRANS-FACTORIAL HepG2 Assay for human Retinoic Acid Receptor beta (AID 2283004)
How it was run: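 HepG2 cells transiently transfected with multiplexed GAL4-UAS reporter units expressing chimeric NR–Gal4 fusions; 24 h compound exposure. Reporter mRNA quantified by RT-PCR, 6-FAM labelling, HpaI digestion and capillary electrophoresis; gain-of-signal fitted against DMSO baseline.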

[18] = target: human Retinoic Acid Receptor gamma (RARg), RARG (gene 5916) (UniProt P13631); assay: ATG_RARg_TRANS: Attagene TRANS-FACTORIAL HepG2 Assay for human Retinoic Acid Receptor gamma (RARg) (AID 2283009)
How it was run: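 Transient transfection of HepG2 with multi-reporter constructs, then 24 h chemical treatment. Total RNA isolated, reverse-transcribed, PCR-amplified, fluorescently labelled and resolved by capillary electrophoresis; activity scored as mRNA induction versus DMSO.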

Measured: AC50

Sequence of Retinoic acid receptor RXR-alpha (Homo sapiens) (P19793 whole entry, looked up, the tested form may be a part): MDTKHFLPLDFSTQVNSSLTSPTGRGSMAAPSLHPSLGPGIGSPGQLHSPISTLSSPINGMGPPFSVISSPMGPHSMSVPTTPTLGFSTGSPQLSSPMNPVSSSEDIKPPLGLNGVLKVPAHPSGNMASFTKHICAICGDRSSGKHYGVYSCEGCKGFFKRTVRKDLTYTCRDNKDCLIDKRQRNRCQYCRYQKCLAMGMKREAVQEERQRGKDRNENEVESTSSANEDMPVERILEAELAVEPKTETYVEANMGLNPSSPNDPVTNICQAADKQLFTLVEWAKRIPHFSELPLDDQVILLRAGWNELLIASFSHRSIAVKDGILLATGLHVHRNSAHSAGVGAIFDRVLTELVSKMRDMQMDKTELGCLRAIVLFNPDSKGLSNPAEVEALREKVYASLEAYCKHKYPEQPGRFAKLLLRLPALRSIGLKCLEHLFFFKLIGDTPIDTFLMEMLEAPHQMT
Sequence of human Retinoid X Receptor beta (RXRb), RXRB (gene 6257) (P28702 whole entry, looked up, the tested form may be a part): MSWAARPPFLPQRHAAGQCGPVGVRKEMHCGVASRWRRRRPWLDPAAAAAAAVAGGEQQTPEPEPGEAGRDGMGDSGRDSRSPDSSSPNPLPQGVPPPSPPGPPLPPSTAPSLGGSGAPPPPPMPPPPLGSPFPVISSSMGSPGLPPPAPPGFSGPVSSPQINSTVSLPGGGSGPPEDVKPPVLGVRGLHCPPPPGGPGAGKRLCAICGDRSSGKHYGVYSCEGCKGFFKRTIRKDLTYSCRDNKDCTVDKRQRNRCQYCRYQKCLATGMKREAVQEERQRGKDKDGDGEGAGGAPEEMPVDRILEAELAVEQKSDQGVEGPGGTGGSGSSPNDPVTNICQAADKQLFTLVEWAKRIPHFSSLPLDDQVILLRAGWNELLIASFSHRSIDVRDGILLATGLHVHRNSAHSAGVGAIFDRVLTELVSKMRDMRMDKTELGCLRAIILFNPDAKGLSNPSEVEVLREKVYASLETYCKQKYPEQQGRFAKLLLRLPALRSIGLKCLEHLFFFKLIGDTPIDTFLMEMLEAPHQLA
Sequence of E-selectin (Homo sapiens) (P16581 whole entry, looked up): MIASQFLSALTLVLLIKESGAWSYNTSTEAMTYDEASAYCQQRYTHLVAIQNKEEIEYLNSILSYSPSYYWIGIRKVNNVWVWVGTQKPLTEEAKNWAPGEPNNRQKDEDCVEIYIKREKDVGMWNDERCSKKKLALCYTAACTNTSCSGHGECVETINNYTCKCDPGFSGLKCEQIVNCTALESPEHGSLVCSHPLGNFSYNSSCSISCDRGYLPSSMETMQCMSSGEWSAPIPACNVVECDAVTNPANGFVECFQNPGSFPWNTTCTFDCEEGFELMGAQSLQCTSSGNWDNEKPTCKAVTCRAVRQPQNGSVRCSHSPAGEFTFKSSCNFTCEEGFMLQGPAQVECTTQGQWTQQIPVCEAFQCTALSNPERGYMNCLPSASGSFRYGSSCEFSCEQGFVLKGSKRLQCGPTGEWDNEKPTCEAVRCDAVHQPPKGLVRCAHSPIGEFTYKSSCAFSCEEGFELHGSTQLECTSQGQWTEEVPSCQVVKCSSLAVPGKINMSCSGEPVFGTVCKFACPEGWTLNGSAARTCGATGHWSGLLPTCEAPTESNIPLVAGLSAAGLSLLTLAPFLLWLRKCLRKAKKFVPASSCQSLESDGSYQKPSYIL
Sequence of human Peroxisome Proliferator-activated Receptor delta (PPARd), PPARD (gene 5467) (Q03181 whole entry, looked up, the tested form may be a part): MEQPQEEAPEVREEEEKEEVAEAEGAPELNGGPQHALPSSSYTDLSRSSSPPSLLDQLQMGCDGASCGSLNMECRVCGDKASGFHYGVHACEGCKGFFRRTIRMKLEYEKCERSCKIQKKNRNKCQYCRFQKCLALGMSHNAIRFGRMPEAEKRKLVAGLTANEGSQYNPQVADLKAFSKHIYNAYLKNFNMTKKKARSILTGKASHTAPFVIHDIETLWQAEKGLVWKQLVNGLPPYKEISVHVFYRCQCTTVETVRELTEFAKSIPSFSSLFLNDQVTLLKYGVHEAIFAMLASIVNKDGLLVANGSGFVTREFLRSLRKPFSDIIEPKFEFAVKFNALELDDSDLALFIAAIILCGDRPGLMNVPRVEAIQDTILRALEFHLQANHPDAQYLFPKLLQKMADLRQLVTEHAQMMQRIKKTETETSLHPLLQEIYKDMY
Sequence of Nuclear receptor subfamily 1 group I member 2 (Homo sapiens) (O75469 whole entry, looked up, the tested form may be a part): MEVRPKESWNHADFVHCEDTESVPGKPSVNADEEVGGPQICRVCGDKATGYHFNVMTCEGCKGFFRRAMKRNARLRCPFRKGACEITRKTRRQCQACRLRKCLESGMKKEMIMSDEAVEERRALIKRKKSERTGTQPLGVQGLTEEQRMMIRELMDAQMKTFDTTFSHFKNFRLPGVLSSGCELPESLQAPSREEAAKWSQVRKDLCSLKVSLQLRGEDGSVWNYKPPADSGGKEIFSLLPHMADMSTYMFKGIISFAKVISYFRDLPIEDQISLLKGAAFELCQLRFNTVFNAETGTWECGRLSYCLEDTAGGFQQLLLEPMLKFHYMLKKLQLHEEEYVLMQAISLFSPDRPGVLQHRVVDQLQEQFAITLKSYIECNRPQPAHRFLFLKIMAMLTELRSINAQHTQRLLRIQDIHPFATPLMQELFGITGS
Sequence of human RAR-related Orphan Receptor gamma (RORg), RORC (gene 6097) (P51449 whole entry, looked up, the tested form may be a part): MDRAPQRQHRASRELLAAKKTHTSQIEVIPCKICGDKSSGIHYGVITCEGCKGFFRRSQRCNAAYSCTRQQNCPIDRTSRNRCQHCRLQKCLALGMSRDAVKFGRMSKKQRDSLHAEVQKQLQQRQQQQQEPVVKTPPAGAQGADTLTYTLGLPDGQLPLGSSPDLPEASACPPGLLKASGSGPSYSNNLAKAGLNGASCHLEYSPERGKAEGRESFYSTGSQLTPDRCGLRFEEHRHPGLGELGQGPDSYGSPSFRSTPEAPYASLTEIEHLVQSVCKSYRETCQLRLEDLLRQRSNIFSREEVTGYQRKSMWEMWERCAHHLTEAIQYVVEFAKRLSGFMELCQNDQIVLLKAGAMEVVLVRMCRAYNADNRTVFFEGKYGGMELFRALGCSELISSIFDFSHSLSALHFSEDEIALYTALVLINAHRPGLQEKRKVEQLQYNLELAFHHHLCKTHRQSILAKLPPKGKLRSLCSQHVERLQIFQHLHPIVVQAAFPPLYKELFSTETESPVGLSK
Sequence of Peroxisome proliferator-activated receptor gamma (Homo sapiens) (P37231 whole entry, looked up, the tested form may be a part): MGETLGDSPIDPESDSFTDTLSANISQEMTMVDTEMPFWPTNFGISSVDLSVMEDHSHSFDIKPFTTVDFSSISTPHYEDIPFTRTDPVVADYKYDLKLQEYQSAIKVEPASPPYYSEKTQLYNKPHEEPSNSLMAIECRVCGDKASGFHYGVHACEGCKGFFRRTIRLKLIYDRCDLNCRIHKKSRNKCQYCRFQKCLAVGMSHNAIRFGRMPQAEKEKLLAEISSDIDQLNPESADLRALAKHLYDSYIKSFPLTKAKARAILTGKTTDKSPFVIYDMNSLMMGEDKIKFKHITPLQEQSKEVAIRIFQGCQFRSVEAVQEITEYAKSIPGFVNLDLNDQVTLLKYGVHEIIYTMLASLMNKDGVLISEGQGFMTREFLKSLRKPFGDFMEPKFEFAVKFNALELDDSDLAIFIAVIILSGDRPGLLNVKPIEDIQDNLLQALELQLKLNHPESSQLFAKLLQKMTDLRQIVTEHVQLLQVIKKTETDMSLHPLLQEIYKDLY
Sequence of human Thyroid Receptor alpha (THRa1), THRA (gene 7067) (P10827 whole entry, looked up, the tested form may be a part): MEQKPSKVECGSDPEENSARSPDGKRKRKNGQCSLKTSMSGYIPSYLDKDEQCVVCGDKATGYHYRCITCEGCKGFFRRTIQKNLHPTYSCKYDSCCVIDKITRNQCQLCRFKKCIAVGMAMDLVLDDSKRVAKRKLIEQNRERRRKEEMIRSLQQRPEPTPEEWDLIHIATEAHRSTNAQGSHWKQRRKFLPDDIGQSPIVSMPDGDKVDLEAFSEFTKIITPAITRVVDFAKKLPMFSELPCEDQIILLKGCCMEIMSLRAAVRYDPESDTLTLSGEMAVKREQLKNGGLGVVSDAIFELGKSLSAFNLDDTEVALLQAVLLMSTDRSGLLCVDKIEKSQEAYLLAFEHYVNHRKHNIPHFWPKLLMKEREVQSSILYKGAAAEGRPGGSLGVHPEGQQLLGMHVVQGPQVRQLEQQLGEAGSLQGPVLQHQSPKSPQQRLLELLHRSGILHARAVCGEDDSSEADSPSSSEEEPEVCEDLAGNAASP
Sequence of human RAR-related Orphan Receptor beta (RORb), RORB (gene 6096) (Q92753 whole entry, looked up, the tested form may be a part): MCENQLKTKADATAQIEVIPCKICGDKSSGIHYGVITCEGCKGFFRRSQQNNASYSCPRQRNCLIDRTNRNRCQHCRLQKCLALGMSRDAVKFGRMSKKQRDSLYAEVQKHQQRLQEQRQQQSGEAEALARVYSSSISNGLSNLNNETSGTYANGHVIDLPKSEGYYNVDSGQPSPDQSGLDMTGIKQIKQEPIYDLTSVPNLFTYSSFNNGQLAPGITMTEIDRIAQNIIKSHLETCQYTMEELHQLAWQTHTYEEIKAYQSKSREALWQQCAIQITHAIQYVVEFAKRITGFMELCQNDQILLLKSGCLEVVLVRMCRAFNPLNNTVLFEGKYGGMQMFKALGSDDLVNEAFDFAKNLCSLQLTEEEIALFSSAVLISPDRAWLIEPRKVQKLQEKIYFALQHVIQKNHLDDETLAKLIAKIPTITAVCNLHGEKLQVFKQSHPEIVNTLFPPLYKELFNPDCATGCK
Sequence of human Retinoic Acid Receptor gamma (RARg), RARG (gene 5916) (P13631 whole entry, looked up): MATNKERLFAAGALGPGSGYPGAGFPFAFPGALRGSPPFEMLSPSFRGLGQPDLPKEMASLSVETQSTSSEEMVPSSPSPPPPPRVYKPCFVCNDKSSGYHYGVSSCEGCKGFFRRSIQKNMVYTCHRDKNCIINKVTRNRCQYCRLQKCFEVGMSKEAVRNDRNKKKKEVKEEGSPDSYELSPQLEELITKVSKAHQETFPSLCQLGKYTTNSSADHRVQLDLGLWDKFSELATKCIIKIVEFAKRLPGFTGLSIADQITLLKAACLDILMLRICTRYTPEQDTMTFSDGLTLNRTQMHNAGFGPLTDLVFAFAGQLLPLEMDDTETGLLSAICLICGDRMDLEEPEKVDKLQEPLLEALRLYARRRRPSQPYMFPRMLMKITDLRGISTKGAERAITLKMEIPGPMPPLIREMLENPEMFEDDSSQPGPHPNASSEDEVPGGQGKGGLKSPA

Nc1ccc(F)c([N+](=O)[O-])c1
inactive: [1] | [2] | [3] | [4] | [5] | [6]

CC[Si](OC(C)=O)(OC(C)=O)OC(C)=O
active: [9] 7.32 µM
not listed: [1] | [4] | [5] | [6] | [17] | [18]
inactive: all other assays above

CN(CCOc1ccc(CC2SC(=O)NC2=O)cc1)c1ccccn1 (stereo unspecified)
active: [8] 7.9 µM | [9] 5.11 µM | [11] 3.97 µM | [12] 3.97 µM | [13] 0.113 µM | [14] 3.97 µM | [15] 9.42 µM
inactive: [7] | [4] | [5] | [6] | [16]

CC1(C)[C@H]2CC[C@]1(C)[C@H](O)C2
inactive: [1] | [9] | [10] | [5]

CC(=O)C(C)=O
inactive: [1] | [4]

COc1cccc(OC)c1
inactive: [1] | [2] | [3]

CC1=CC(=O)NS(=O)(=O)O1
inactive: [1] | [3] | [5] | [6]

O=P(c1ccccc1)(c1ccccc1)c1ccccc1
active: [9] 0.325 µM
not listed: [1] | [4] | [5] | [6] | [10] | [17] | [18]
inactive: all other assays above

CC(CC(C)(C)C)CC(C)(C)CC(C)(C)C (stereo unspecified)
inactive: [1] | [10] | [3] | [4] | [5] | [6]

CN(C)c1ccc(O)c2c1C[C@H]1C[C@H]3[C@H](N(C)C)C(=O)C(C(N)=O)=C(O)[C@@]3(O)C(=O)C1=C2O
inactive: [1] | [9] | [5]

CC(=O)Nc1ccc(C)cc1C
inactive: [1] | [9] | [3] | [4] | [6]

CNC[C@H](O)c1cccc(O)c1
active: [5] 33.9 µM
not listed: [1] | [2] | [3] | [4]
inactive: all other assays above

Nc1cccc(S(=O)(=O)c2cccc(N)c2)c1
inactive: [1] | [9] | [10] | [6]

COc1ccc(Nc2ccccc2)c(C)c1
inactive: [1] | [4] | [6]
active: [9] 11.1 µM | [5] 33.1 µM

CC(C)(C)NC(N)=O
inactive: [1] | [4] | [5] | [6]

CCCC1CCC(=O)O1 (stereo unspecified)
inactive: [1] | [9]

CC1(C)[C@H](C(=O)OCc2cccc(Oc3ccccc3)c2)[C@@H]1C=C(Cl)Cl
inactive: [1] | [6]

COC(=O)c1ccc(C)cc1
active: [9] 9.06 µM | [5] 14.3 µM
not listed: [1] | [2] | [3] | [10] | [17] | [18]
inactive: all other assays above

O=[N+]([O-])c1ccc(Nc2ccc(Nc3ccccc3)c(S(=O)(=O)O)c2)c([N+](=O)[O-])c1
active: [2] 17.9 µM
inactive: [1] | [10] | [4]

CN(C)C(=N)N=C(N)N
inactive: [1] | [9] | [18] | [4] | [6]

COc1cc(C=O)ccc1OC(=O)C(C)C
not listed: [1] | [3] | [18]
inactive: all other assays above

CCCCCCCCCCN
inactive: [1] | [4] | [5]

COC(C(=O)O)c1ccccc1 (stereo unspecified)
inactive: [1] | [9]
active: [6] 62.9 µM

CCC(C)(O)CCC=C(C)C (stereo unspecified)
inactive: [1] | [9] | [10] | [4]

CC(c1cc2ccccc2s1)N(O)C(N)=O (stereo unspecified)
inactive: [1] | [9] | [6]

CC(=O)Nc1ccccc1O
not listed: [1] | [6] | [10] | [17] | [18]
inactive: all other assays above
